In PubChem BioAssay (EPA / NIEHS) one finds outcome data, which are given here for 33 compounds.

Records with an inconclusive call do not appear. Calls of active or inactive are those of the source. Rule for the calls: active = hit-call score of the fitted dose curve at least 0.9, where 1 is the maximum; inconclusive = response in the unintended direction; inactive = score below 0.9.

human Retinoic Acid Receptor beta (RARb), RARB (gene 5915), sequence (P10826 whole entry, looked up): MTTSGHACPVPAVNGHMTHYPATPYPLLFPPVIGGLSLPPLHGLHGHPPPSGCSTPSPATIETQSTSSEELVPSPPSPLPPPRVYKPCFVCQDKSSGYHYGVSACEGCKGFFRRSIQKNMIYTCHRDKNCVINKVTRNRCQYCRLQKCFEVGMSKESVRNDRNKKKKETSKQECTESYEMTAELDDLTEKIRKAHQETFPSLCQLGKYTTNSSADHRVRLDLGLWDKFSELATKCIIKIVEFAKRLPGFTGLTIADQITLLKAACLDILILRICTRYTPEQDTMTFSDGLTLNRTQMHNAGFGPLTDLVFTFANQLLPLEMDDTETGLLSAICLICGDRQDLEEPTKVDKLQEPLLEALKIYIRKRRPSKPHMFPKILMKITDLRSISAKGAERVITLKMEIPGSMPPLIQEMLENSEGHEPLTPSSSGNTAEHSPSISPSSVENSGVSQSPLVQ

The target of the assay is human Retinoic Acid Receptor beta (RARb), RARB (gene 5915) (UniProt P10826). Kind of assay: ATG_RARb_TRANS: Attagene TRANS-FACTORIAL HepG2 Assay for human Retinoic Acid Receptor beta (AID 2283004). On the procedure:
ATG_TRANS is a cell-based, multiplexed-readout assay that uses HepG2, a human liver cell line, with measurements taken at 24 hours after chemical dosing in a 24-well plate.ATG_RARb_TRANS is one of 30 assay component(s) measured or calculated from the ATG_TRANS assay. It is designed to make measurements of mRNA induction, a form of inducible reporter, as detected with fluorescence intensity signals by Reverse transcription polymerase chain reaction (RT-PCR) and Capillary electrophoresis technology.Data from the assay component ATG_RARb_TRANS was analyzed into 1 assay endpoint. This assay endpoint, ATG_RARb_TRANS, was analyzed in the positive analysis fitting direction relative to DMSO as the negative control and baseline of activity. Using a type of inducible reporter, measures of mRNA for gain-of-signal activity can be used to understand the reporter gene at the transcription factor-level as they relate to the gene RARB. Furthermore, this assay endpoint can be referred to as a primary readout, because this assay has produced multiple assay endpoints where this one serves a reporter gene function. To generalize the intended target to other relatable targets, this assay endpoint is annotated to the nuclear receptor intended target family, where the subfamily is non-steroidal.
Human liver HepG2 cells are transiently transfected with multiple reporter transcription units (MRTUs) in 6-well plates using FuGene 6 reagent (Roche; 3 ml FuGene/1 mg DNA). The MRTU constructs are regulated by a cis-regulating element (promoter). […] A major difference between the CIS and TRANS system is that in CIS activities of endogenous TFs are measured, whereas the TRANS assay evaluates changes in activities of exogenous, chimeric NR-Gal4 proteins. […] At the end of 24 hour incubation, total RNA was isolated using TriZol reagent (Invitrogen). The isolated RNA is then reverse-transcribed using oligo(dT) primer and Mo-MLV reverse transcriptase (Invitrogen) with DNAse I (Ambion) treatment for 30 min. The one-tenth of the produced cDNA was amplified by PCR using Taq DNA polymerase (Invitrogen) and two reporter sequence-specific primers. The PCR products were fluorescently labeled by primer extension with 6-arboxyfluorescein (6-FAM) 5'-labeled reporter sequence-specific primer (2 min at 95 C, 20 s at 68 C and 10 min at 72 C) and these products were digested with 5U of HpaI (New England Biolabs) for 2h at 37 C. The fragments were purified using Qiaquick PCR columns (Qiagen), analyzed on an ABI 3130xL genetic analyzer (Applied Biosystems) with peak positions identified by using a set of X-rhodamine (ROX)-labeled MapMarker1000 molecular weight standards (BioVentures). The raw capillary electrophoresis data was processed using Attagraph software (Attagene).
Consider `CO[Si](CCCn1c(=O)n(CCC[Si](OC)(OC)OC)c(=O)n(CCC[Si](OC)(OC)OC)c1=O)(OC)OC`, for which the outcome was inactive. For the compound `CCCCCC(CO)CCC` (stereo not drawn), the result was inactive. Turning to `CC(C)=CCCC(C)=CCCC(C)=CCO`, the outcome was inactive.

Consider `C=CC[N+](C)(C)CC=C`, for which the compound was classed as inactive.

As to `OCCOc1cccc(OCCO)c1`, the outcome was inactive. The result for `Fc1c(F)c(F)c(Br)c(F)c1F` reads “inactive”. Take `CNC[C@H](O)c1cccc(O)c1`: the call was inactive. Consider `O=S(=O)(O)c1cccc2c(S(=O)(=O)O)cccc12`, for which the compound was classed as inactive. The entry for `CCOC(=O)c1ccccc1OC` is “inactive”. For the compound `COC(C)CCO` (stereo not drawn), the compound was called inactive. On to `O=C[C@H](O)[C@H](O)[C@H](O)CO`, for which the outcome was inactive. The result for `CC1(CO)CN(c2ccccc2)NC1=O` (stereo not drawn) reads “inactive”; that for `CC(C)C[C@H]1C(=O)N2CCC[C@H]2[C@]2(O)O[C@](NC(=O)[C@@H]3C=C4c5cccc6[nH]c(Br)c(c56)C[C@H]4N(C)C3)(C(C)C)C(=O)N12`, “inactive”. The result for `NCCCCCCN` reads “inactive”; that for `CCCCCCCCCCCCCCCC(=O)O`, “inactive”.

Take `C=O`: the compound was called inactive.

For `CC1CC(OC(=O)c2ccccc2O)CC(C)(C)C1` (stereo not drawn), the outcome was inactive. The entry for `CC(C)=CCC[C@](C)(O)[C@@H]1CC=C(C)CC1` is “inactive”; for `O=S(=O)(O)NC1CCCCC1` it is “inactive”; for `Cc1ccc2ccccc2n1` it is “inactive”. The entry for `O=C(O)CN(CCN(CC(=O)O)CC(=O)O)CCN(CC(=O)O)CC(=O)O` is “inactive”; for `CCCCCCCCCCCCOCCO` it is “inactive”; for `CCC(C)CCCC(C)(C)O` (stereo not drawn) it is “inactive”. The result for `CCCCCOC(=O)CCC` reads “inactive”; that for `O=C(O)CCCCCCCC(=O)O`, “inactive”.

As to `CC1(C)CCC(C)(C)c2cc(C(=O)Nc3ccc(C(=O)O)cc3)ccc21`, the result was inactive. The entry for `COc1cc(C=O)ccc1OC(=O)C(C)C` is “inactive”. The entry for `CCCCCCOC(=O)CCCCC` is “inactive”; for `CC(=O)c1c(C)cc(C(C)(C)C)cc1C` it is “inactive”; for `CCCC[n+]1ccccc1` it is “inactive”. The result for `C=CC(=O)OCCOCCOCC` reads “inactive”; that for `Cc1cccc(C)c1[N+](=O)[O-]`, “inactive”; that for `CC(=O)C(=O)O`, “inactive”.
